These results are taken from PubChem BioAssay (EPA / NIEHS).

Read-out in test [1]: Phosphatase and tensin (PTEN), PTEN (gene 5728)
Put plainly: LTEA_HepaRG_PTEN: Life Technologies and Expression Analysis (LTEA) Assay for Phosphatase and tensin (PTEN) using HepaRG (AID 2283523). Conditions: mRNA level, 48 h; actives raise or lower the signal. The essentials: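 Read-out: TaqMan qRT-PCR of PTEN transcript, normalized to three housekeeping genes, fitted in both directions against 0.5% DMSO. Differentiated human HepaRG cultures received chemicals for 48 h, eight-point half-log series topping at 100 uM.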

Read-out in test [2]: solute carrier (SLC22A1), SLC22A1 (gene 6580)
Nature of the test: LTEA_HepaRG_SLC22A1: Life Technologies and Expression Analysis (LTEA) Assay for solute carrier (SLC22A1) using HepaRG (AID 2283524).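 As to AC50: differentiated human HepaRG liver cells in serum-free induction medium.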 The note with it: mRNA level, 48 h; actives raise or lower the signal. A digest of the protocol:
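Transcript level of SLC22A1 quantified by qRT-PCR (normalized to three housekeeping genes) after 48 h chemical exposure of HepaRG cells, eight concentrations up to 100 µM, half-log steps, 0.5% DMSO vehicle. Gain or loss relative to DMSO fitted bidirectionally.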

Read-out in test [3]: Pyruvate Dehydrogenase Kinase 4 (PDK4), PDK4 (gene 5166)
Nature of the test: LTEA_HepaRG_PDK4: Life Technologies and Expression Analysis (LTEA) Assay for Pyruvate Dehydrogenase Kinase 4 (PDK4) using HepaRG (AID 2283525). Conditions: mRNA level, 48 h; actives raise or lower the signal. A digest of the protocol: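 Readout is qRT-PCR of PDK4 transcript, normalized to three housekeeping genes, with bidirectional fitting against 0.5% DMSO vehicle. Differentiated HepaRG cells were treated 48 h in serum-free induction medium, duplicate wells, eight-point half-log series topping at 100 uM.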

Read-out in test [4]: NAD(P)H dehydrogenase [quinone] 1 (NQO1), NQO1 (gene 1728)
Put plainly: LTEA_HepaRG_NQO1: Life Technologies and Expression Analysis (LTEA) Assay for NAD(P)H dehydrogenase [quinone] 1 (NQO1) using HepaRG (AID 2283526). The note with it: mRNA level, 48 h; actives raise or lower the signal. A digest of the protocol:
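qRT-PCR read-out (Fluidigm TaqMan), normalized to three housekeeping genes, after 48 h chemical exposure of HepaRG cells. Concentrations: eight points, top 100 uM, half-log steps, 0.5% DMSO vehicle. Gain or loss of signal fitted relative to DMSO.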

Read-out in test [5]: Nuclear factor erythroid 2-related factor 2 (Homo sapiens) (UniProt Q16236)
Nature of the test: LTEA_HepaRG_NFE2L2: Life Technologies and Expression Analysis (LTEA) Assay for Nuclear factor erythroid 2-related factor 2 (NFE2L2) Transcription Factor using HepaRG (AID 2283527).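 Also: TaqMan qRT-PCR transcript level normalised to ACTB GAPDH and POLR2A housekeeping genes.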 The note with it: mRNA level, 48 h; actives raise or lower the signal. The essentials: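 NFE2L2 transcript level was read by qRT-PCR (housekeeping ACTB/GAPDH/POLR2A normalisation) after 48 h chemical treatment of HepaRG in serum-free induction medium. Duplicate 8-point half-log curves, top 100 uM, 0.5% DMSO vehicle; up- or down-regulation fitted against vehicle.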

Read-out in test [6]: succinate dehydrogenase complex iron sulfur subunit B (SDHB), SDHB (gene 6390)
Nature of the test: LTEA_HepaRG_SDHB: Life Technologies and Expression Analysis (LTEA) Assay for succinate dehydrogenase complex iron sulfur subunit B (SDHB) using HepaRG (AID 2283528). Conditions: mRNA level, 48 h; actives raise or lower the signal. The essentials:
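Readout is SDHB transcript level by qRT-PCR, normalised to three housekeeping genes and fitted bidirectionally against 0.5% DMSO vehicle. Human HepaRG cells were treated for 48 h at up to 100 uM.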

Read-out in test [7]: Signal transducer and activator of transcription 3 (Homo sapiens) (UniProt P40763)
Nature of the test: LTEA_HepaRG_STAT3: Life Technologies and Expression Analysis (LTEA) Assay for Signal transducer and activator of transcription (STAT3) using HepaRG (AID 2283529). Conditions: mRNA level, 48 h; actives raise or lower the signal. The essentials:
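STAT3 transcript quantified by qRT-PCR against three housekeeping genes (ACTB, GAPDH, POLR2A), fitted both directions relative to DMSO. HepaRG cultures exposed 48 h to eight half-log concentrations, top 100 uM, 0.5% DMSO, serum-free induction medium.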

Read-out in test [8]: solute carrier (SLCO1B1), SLCO1B1 (gene 10599)
Put plainly: LTEA_HepaRG_SLCO1B1: Life Technologies and Expression Analysis (LTEA) Assay for solute carrier (SLCO1B1) using HepaRG (AID 2283530). The note with it: mRNA level, 48 h; actives raise or lower the signal. The essentials:
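Human HepaRG cultures treated for 48 h with an eight-concentration half-log series topping at 100 uM; SLCO1B1 measured by qRT-PCR and fitted bidirectionally relative to DMSO.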

Read-out in test [9]: sulfotransferase 2A1 (SULT2A1), SULT2A1 (gene 6822)
Nature of the test: LTEA_HepaRG_SULT2A1: Life Technologies and Expression Analysis (LTEA) Assay for sulfotransferase 2A1 (SULT2A1) using HepaRG (AID 2283531). Conditions: mRNA level, 48 h; actives raise or lower the signal. A digest of the protocol:
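Gene-expression endpoint in a human liver cell line: SULT2A1 mRNA change after 48 h chemical treatment, curves fitted in both directions relative to 0.5% DMSO vehicle. Concentrations spanned eight half-log steps from 100 uM.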

Read-out in test [10]: Transforming Growth Factor (TGFA), TGFA (gene 7039)
Nature of the test: LTEA_HepaRG_TGFA: Life Technologies and Expression Analysis (LTEA) Assay for Transforming Growth Factor (TGFA) using HepaRG (AID 2283532). The note with it: mRNA level, 48 h; actives raise or lower the signal. A digest of the protocol:
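TGFA transcript quantified by qRT-PCR (Fluidigm arrays) against three housekeeping genes, after 48 hours chemical treatment of HepaRG cells. Top concentration 100 uM with half-log dilutions, 8 points, duplicates, 0.5% DMSO.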

Read-out in test [11]: Transforming Growth Factor (TGFB1), TGFB1 (gene 7040)
Put plainly: LTEA_HepaRG_TGFB1: Life Technologies and Expression Analysis (LTEA) Assay for Transforming Growth Factor (TGFB1) Transporter using HepaRG (AID 2283533). Conditions: mRNA level, 48 h; actives raise or lower the signal. A digest of the protocol:
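Eight-point concentration-response (max 100 uM, half-log) in HepaRG under serum-free induction conditions, 48 h. TGFB1 mRNA by qRT-PCR, housekeeping-normalized.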

Read-out in test [12]: TIMP1, TIMP1 (gene 7076)
Nature of the test: LTEA_HepaRG_TIMP1: Life Technologies and Expression Analysis (LTEA) Assay for TIMP1 using HepaRG (AID 2283534).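 Also: TaqMan qRT-PCR signal normalized to ACTB GAPDH and POLR2A housekeeping genes.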 Conditions: mRNA level, 48 h; actives raise or lower the signal. The essentials:
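TIMP1 induction or repression in HepaRG cells after 48 h chemical exposure (eight concentrations, highest 100 uM), assessed by normalized qRT-PCR with bidirectional fitting to DMSO controls.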

Read-out in test [13]: Tumor necrosis factor receptor 1 (TNFRSF1A), TNFRSF1A (gene 7132)
Nature of the test: LTEA_HepaRG_TNFRSF1A: Life Technologies and Expression Analysis (LTEA) Assay for Tumor necrosis factor receptor 1 (TNFRSF1A) using HepaRG (AID 2283535). The note with it: mRNA level, 48 h; actives raise or lower the signal. The essentials: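 Assay uses 48 h chemical treatment of differentiated HepaRG monolayers, tested in duplicate at eight concentrations from 100 uM downward in 0.5% DMSO. mRNA is normalized to ACTB, GAPDH and POLR2A, with induction or suppression fitted relative to vehicle.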

Read-out in test [14]: Thyroid Hormone Responsive (THRSP), THRSP (gene 7069)
Nature of the test: LTEA_HepaRG_THRSP: Life Technologies and Expression Analysis (LTEA) Assay for Thyroid Hormone Responsive (THRSP) using HepaRG (AID 2283536). The note with it: mRNA level, 48 h; actives raise or lower the signal. The essentials: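 THRSP transcript quantified by Fluidigm qRT-PCR against three housekeeping genes after 48 h chemical exposure of HepaRG cells in serum-free induction medium; eight-point half-log series, top 100 uM, 0.5% DMSO vehicle, duplicate wells.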

Read-out in test [15]: Cellular tumor antigen p53 (Homo sapiens) (UniProt P04637)
Nature of the test: LTEA_HepaRG_TP53: Life Technologies and Expression Analysis (LTEA) Assay for Tumor Protein P53 (TP53) using HepaRG (AID 2283537). Conditions: mRNA level, 48 h; actives raise or lower the signal. A digest of the protocol:
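Read-out is TP53 transcript level by microfluidic qRT-PCR, normalised to three housekeeping genes and fitted bidirectionally against DMSO. Human HepaRG cells received compounds for 48 h, highest concentration 100 uM.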

Read-out in test [16]: UDP glucuronosyltransferase (UGT1A1), UGT1A1 (gene 54658)
Put plainly: LTEA_HepaRG_UGT1A1: Life Technologies and Expression Analysis (LTEA) Assay for UDP glucuronosyltransferase (UGT1A1) using HepaRG (AID 2283538). The note with it: mRNA level, 48 h; actives raise or lower the signal. The essentials: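 HepaRG, 48 h chemical exposure (top 100 uM, half-log 8-pt, 0.5% DMSO vehicle), duplicate wells; qRT-PCR (TaqMan, Fluidigm array) for UGT1A1 mRNA, housekeeping-normalized; bidirectional curve fit vs DMSO baseline.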

Read-out in test [17]: UDP glucuronosyltransferase (UGT1A6), UGT1A6 (gene 54578)
Put plainly: LTEA_HepaRG_UGT1A6: Life Technologies and Expression Analysis (LTEA) Assay for UDP glucuronosyltransferase (UGT1A6) using HepaRG (AID 2283539). The note with it: mRNA level, 48 h; actives raise or lower the signal. A digest of the protocol: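 Measures mRNA change in HepaRG hepatic cells exposed 48 h to chemicals (eight-point, maximum 100 uM, 0.5% DMSO vehicle) in serum-free induction medium. Expression normalized to endogenous controls; DMSO served as negative control and baseline.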

Test [18] in a line: LTEA_HepaRG_LDH_cytotoxicity: Cytotoxicity Assessment in the Life Technologies and Expression Analysis (LTEA) Assay (AID 2283563; active = hit-call score of the fitted dose curve at least 0.9, where 1 is the maximum). A digest of the protocol: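 Spent-medium LDH after 48 h chemical exposure of HepaRG cells in serum-free induction medium; eight concentrations, half-log dilutions from 100 uM, duplicate wells, fitted upward relative to 0.5% DMSO.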
Test [19] can be described thus: ATG_XTT_Cytotoxicity: Cytotoxicity Assessment in the Attagene TRANS-FACTORIAL HepG2 Assay (AID 2283584; active = hit-call score of the fitted dose curve at least 0.9, where 1 is the maximum). A digest of the protocol: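 24 h chemical exposure of reporter-transfected HepG2; XTT signal loss vs DMSO indicates cytotoxicity.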
Read-out in test [20]: X-box binding protein 1 (XBP1), XBP1 (gene 7494)
Put plainly: LTEA_HepaRG_XBP1: Life Technologies and Expression Analysis (LTEA) Assay for X-box binding protein 1 (XBP1) using HepaRG (AID 2283540). Conditions: mRNA level, 48 h; actives raise or lower the signal. The essentials:
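Eight concentrations (half-log, highest 100 uM, 0.5% DMSO) tested in duplicate on HepaRG cells over 48 h in serum-free induction medium; qRT-PCR of XBP1 normalised to ACTB, GAPDH, POLR2A.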

Inconclusive results are not listed. Active and inactive are the calls of the source. The calls were made as follows, unless noted: active = hit-call score of the fitted dose curve at least 0.9, where 1 is the maximum; inactive = score below 0.9.

Chain of Cellular tumor antigen p53 (Homo sapiens) (P04637 whole entry, looked up): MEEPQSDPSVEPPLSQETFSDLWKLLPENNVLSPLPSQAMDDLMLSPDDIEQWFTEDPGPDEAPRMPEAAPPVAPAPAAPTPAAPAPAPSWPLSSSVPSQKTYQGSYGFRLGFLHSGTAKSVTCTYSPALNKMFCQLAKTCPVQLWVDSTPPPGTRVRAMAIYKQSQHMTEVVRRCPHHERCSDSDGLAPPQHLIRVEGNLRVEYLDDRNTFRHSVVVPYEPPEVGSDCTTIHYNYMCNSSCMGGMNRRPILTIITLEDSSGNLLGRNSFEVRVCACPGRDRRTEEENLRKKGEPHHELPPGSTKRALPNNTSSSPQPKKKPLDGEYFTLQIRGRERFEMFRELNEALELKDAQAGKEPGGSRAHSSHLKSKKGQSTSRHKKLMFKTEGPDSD
Chain of Signal transducer and activator of transcription 3 (Homo sapiens) (P40763 whole entry, looked up): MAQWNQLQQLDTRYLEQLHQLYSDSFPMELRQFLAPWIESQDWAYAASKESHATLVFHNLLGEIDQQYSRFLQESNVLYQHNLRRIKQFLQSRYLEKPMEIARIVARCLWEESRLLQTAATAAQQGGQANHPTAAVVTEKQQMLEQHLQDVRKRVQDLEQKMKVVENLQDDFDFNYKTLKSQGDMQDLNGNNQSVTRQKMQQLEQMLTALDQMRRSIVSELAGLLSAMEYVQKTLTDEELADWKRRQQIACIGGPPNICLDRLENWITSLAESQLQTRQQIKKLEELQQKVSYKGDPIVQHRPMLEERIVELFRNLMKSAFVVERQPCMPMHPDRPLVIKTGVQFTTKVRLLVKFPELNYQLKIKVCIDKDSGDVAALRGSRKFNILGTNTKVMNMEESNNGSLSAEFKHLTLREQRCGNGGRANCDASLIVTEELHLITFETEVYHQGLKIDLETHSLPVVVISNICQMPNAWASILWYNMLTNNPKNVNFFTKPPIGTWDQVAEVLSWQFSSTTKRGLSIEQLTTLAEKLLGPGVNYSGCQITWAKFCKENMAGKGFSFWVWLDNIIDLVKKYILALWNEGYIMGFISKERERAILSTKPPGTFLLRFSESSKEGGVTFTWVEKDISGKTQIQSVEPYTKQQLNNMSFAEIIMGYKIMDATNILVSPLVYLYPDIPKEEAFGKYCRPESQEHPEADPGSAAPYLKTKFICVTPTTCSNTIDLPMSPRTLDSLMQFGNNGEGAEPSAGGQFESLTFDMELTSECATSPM
Chain of Nuclear factor erythroid 2-related factor 2 (Homo sapiens) (Q16236 whole entry, looked up): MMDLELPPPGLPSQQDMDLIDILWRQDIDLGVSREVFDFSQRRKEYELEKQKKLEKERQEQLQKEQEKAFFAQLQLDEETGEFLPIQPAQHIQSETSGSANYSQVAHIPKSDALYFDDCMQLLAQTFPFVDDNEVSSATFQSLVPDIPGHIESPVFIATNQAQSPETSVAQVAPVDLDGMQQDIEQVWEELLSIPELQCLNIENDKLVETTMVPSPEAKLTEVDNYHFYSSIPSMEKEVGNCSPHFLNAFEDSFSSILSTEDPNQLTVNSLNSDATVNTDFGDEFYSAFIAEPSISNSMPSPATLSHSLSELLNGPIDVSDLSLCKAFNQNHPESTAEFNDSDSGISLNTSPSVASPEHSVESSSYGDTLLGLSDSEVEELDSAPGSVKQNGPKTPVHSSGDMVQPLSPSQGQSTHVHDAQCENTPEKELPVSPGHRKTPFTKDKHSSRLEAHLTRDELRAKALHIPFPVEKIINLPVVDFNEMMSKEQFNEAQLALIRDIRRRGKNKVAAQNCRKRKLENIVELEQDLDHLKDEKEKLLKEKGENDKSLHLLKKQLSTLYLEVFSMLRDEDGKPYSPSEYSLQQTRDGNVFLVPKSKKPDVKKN

Turning to `COc1ccc(/C=C/S(=O)(=O)NC(=O)c2ccc(C)cc2Cl)cc1`, the compound was classed as inactive in test [1], in test [2], in test [4], in test [5], in test [6] and in test [7]. Also, the outcome in test [8], in [9], in test [10], in [11], in test [12] and in [13] was inactive. Further, the call in test [14], in [15], in test [16], in test [17], in test [18] and in test [19] was inactive. Further, the AC50 in [3] was 6.62 µM (active).

As to `CN(C)c1ccc(N=NS(=O)(=O)O)cc1`, the call in test [1], in test [3], in test [4], in test [5], in test [6] and in test [8] was inactive. The result in test [9], in [10], in [11], in test [12], in test [15] and in [16] was inactive. Further, the compound was classed as inactive in test [17], in test [20], in test [18] and in test [19]. Also, the AC50 was 20.5 µM (active) in test [2], 0.717 µM (active) in [7], 12.3 µM (active) in [13] and 11.1 µM (active) in test [14].

Take `O=C(O)CC(O)C(=O)O` (configuration not stated): the compound was classed as inactive in test [1], in test [2], in [3], in test [5], in test [6] and in [7]. Moreover, the result in test [8], in test [9], in test [10], in test [11], in test [12] and in test [13] was inactive. Besides, the compound was called inactive in [14], in [15], in test [16], in test [17], in test [18] and in [19].

Broadly, the AC50 is the midpoint of the concentration-response curve, whichever way the signal moves.
